# Hits are enriched below; roughly 6.5% of the tested compounds scored in any of these assays.
# IL1B secr inh: qHTS for Inhibitors of Inflammasome Signaling: IL-1-beta AlphaLISA Primary Screen; AID 743279, 2014; 4.7% of 360,000 active; THP-1 LPS/ATP IL-1B secretion, AlphaLISA, 16 h; hits give low values; activity change, % at 57.5 µM; in the data active = activity change below about -50%; inconclusive = mostly about -30% to -49%; also: % is scaled to controls: 0 for no effect and ±100 for the full control effect
#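 Secreted IL-1B measured by AlphaLISA bead assay after 16 h compound exposure of THP-1 cells; compounds (final up to 57.5 uM) added 1 h before LPS (250 ng/mL) and ATP (1.25 mM) stimulation; lower signal means less secretion.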
# Giardia killer: Small Molecules that selectively kill Giardia lamblia: qHTS; Giardia lamblia trophozoite viability; 0.15% of 340,000 active; activity change, % at 7.66 µM, hits read low; in the data active = activity change below about -80%; inconclusive = between about -30% and that limit;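 also: parasites exposed to compound for two days anaerobically before the ATP read; % is scaled to controls: 0 for no effect and ±100 for the full control effect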
#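 Compounds were tested on trophozoites seeded at 100 cells/well and held 48 hrs at 37 deg C anaerobically. An ATP-based luminescent kit measured the remaining live cells.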
# HepG2 viability: qHTS for Inhibitors of TGF-b: Cytotox Counterscreen; 0.76% of 410,000 active; Potency, µM (titrated, usually from 46.1 µM), for inactives: top-dose activity change, negative = cytotoxicity, actives largely listed as cytotoxic; HepG2 CAGA-GFP viability, ATP luminescence, 18 h; also: potency is read from the fitted curve at half-maximal effect
#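 CellTiter-Glo luminescence gave cytotoxicity after 18 hours at 37 degrees C. The cells were HepG2 CAGA-GFP in 1% FBS DMEM, stimulated with 500 pg/mL TGF-beta after compound addition. %Activity was normalised to no-cell wells (complete cell-killing) and DMSO (no toxicity), and curves were fitted and classified.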
# HT1080 IDH1KD tx: qHTS for induction of synthetic lethality in tumor cells producing 2HG: qHTS for the HT-1080-IDH1KD cell line. HT-1080 IDH1 knockdown viability, ATP luminescence, 48 h. Potency, µM (highest dose often 46.1 µM), without a hit: at the highest dose activity, negative = toxicity, usual class: cytotoxic. 2% of 360,000 active. AID 686971, 2013;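 also: potency is read from the fitted curve at half-maximal effect; 0% = DMSO wells and -100% = cell-free medium wells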
#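 Luminescent ATP read-out (CellTiter-Glo, 10 min at room temperature) after 48 h compound exposure at 37 °C gave viability of IDH1-knockdown HT-1080 cells. Activity was normalised to DMSO and cell-free wells, then fitted as concentration-response curves.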
# TGFb SMAD3 inh: qHTS for Inhibitors of TGF-b; HepG2 CAGA-GFP TGF-b/SMAD3 reporter, GFP fluorescence, 18 h; TGF-beta stimulated, 500 pg/mL final; Potency, µM (titrated, usually from 46.1 µM), without a hit: top-dose activity, negative = inhibition, hits mostly inhibitors; 1.2% of 410,000 active; AID 588855, 2011; also: potency is read from the fitted curve at half-maximal effect; % is scaled to controls: 0 for no effect and ±100 for the full control effect; nearly all actives have a fitted effect of over 65% in size
#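 Read-out: total well GFP (ex488/em500-530) summed from mean per-cell fluorescence. Cells: HEPG2 CAGA-GFP, 1% FBS DMEM, 18 h at 37 degrees C with 500 pg/mL final TGF-beta. Unstimulated wells served as the full-inhibition control; stimulated DMSO wells = 0%.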
# HT1080-NT tox: qHTS for induction of synthetic lethality in tumor cells producing 2HG: qHTS for the HT-1080-NT fibrosarcoma cell line; HT-1080-NT fibrosarcoma viability, CellTiter-Glo ATP luminescence, 48 h; Potency, µM (top dose mostly 46.1 µM), for the others: at the top dose activity, negative = less viability, most hits filed as cytotoxic; 1.6% of 360,000 active; AID 686970, 2013;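 also: NT is the 2HG producing partner of a matched IDH1 knockdown line; potency is read from the fitted curve at half-maximal effect; 0% = DMSO-treated cells and -100% = media-only wells without cells; nearly all actives have a fitted effect of over 55% in size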
#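 750 cells/well, RPMI + 5% FBS; 2 h settle, compound pin-transfer, 48 h at 37 degrees C. CellTiter-Glo 10 min RT, luminescence. Normalized to DMSO and media-only wells.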
# * = called active by the depositor; ? = inconclusive; / = not tested or not shown; [ ] = dose if it differs, or a comment. Unless noted, calls follow the shape of the dose curve; as a rule, active = well fitted curve in the direction sought with a large enough effect; inconclusive = small, poorly fitted or top-dose-only effect, or another doubt; inactive = no such curve, though single readings can be large; an effect the other way counts as inactive or inconclusive.
SMILES,IL1B secr inh,Giardia killer,HepG2 viability,HT1080 IDH1KD tx,TGFb SMAD3 inh,HT1080-NT tox
CCOc1c(Br)cc(CNC2CCCCCCC2)cc1OC,-94*,-3,11µM*,-17%,?,-15%
O=C(Cn1nnc2ccccc2c1=O)Nc1ccc2c(c1)CCC2,15,9,-5%,-26%,-1%,0%
COc1ccc(-c2nc3nc(C)cc(N4CCN(c5cccc(C(F)(F)F)c5)CC4)n3n2)cc1,/,/,-32%,/,-18%,/
Nc1ccc(O)cc1C(=O)OCC(=O)c1ccc(C2CCCCC2)cc1,-94*,13,-57%,?,-28%,-15%
CCOC(=O)Nc1ccc(C(=O)/C=C/c2ccccc2)cc1,-88*,-6,-47%,?,?,?
COc1ccc(N=N/C(=C\O)C(=O)c2cccs2)cc1,-81*,-10,-20%,-6%,?,0%
COc1cc(/C=C2\COC/C(=C\c3ccc(O)c(OC)c3)C2=O)ccc1O,-100*,?,-23%,?,6.3µM*,?
CSC(=NC#N)N1CCN(C(c2ccccc2)c2ccccc2)CC1,-5,?,-16%,5%,2%,-2%
Cc1ccc(NC(=O)c2ncn(CC(=O)N[C@H](C)c3cccc4ccccc34)n2)cc1C,11,?,-17%,-24%,-4%,-10%
Cc1ccc(CN2CCN(Cc3nc4c(s3)CCCC4)CC2CCO)cc1 (stereo not drawn),8,0,-16%,-1%,-6%,-13%
S=C(NCCN1CCOCC1)N1CCN(c2cccc(Cl)c2)CC1,-92*,-1,-13%,-4%,-29%,-2%
Cc1cc2cc(CN(Cc3cccs3)C(=S)NCc3ccco3)c(=O)[nH]c2cc1C,-7,-16,-4%,-5%,-22%,-4%
NC(=S)N=Nc1c(O)n(Cc2ccc(Br)cc2)c2ccccc12,13,4,-52%,3.7µM*,?,?
O=C1/C(=C\c2cc([N+](=O)[O-])ccc2O)SC(=S)N1Cc1ccc(Cl)cc1,-10,-9,-60%,23µM*,-6%,23µM*
O=C(CSc1nnnn1-c1ccccc1)c1ccc(O)cc1O,33,-7,-24%,-6%,?,16%
CCOc1ccc(C(=O)Nc2ccc3c(c2)C(=O)NC3=O)cc1,-5,10,-4%,19%,1%,25%
CCCN(CCC)CC(O)Cn1cc(/C=C/C(=O)c2ccc(Br)cc2)c2ccccc21 (stereo not drawn),/,/,-35%,/,8%,/
O=C1CC(c2ccc(Cl)cc2)Oc2ccc(Cl)cc21 (stereo not drawn),-87*,11,-22%,?,4%,?
CCC(C)n1c(NC(=O)c2ccccc2)c(C#N)c2nc3ccccc3nc21 (stereo not drawn),-17,-6,8%,16µM*,?,18µM*
COc1ccc(CC(=O)OCC(=O)NCC2CCCO2)cc1OC (stereo not drawn),-4,-1,2%,9%,6%,-1%
CN(C)c1nc(NCc2ccccc2)nc(SCC(=O)Nc2ccccc2Cl)n1,-11,0,-27%,-9%,?,-4%
O=C(COC(=O)c1ccc(S(=O)(=O)N2CCOCC2)cc1)Nc1ccccc1OC(F)F,-4,-7,0%,12%,3%,6%
O=C(O)c1ccccc1CSc1nnc2c(n1)[nH]c1ccccc12,20,-12,1%,-13%,6%,2%
COc1cc(/C=N/NC(=O)C(=O)/C=C2\NC(C)(C)Cc3ccccc32)ccc1O,-53*,31,-14%,?,-3%,?
Cc1ccc(NC(=O)c2ccc(OC(=O)COc3ccc(Cl)cc3C)cc2)cc1,-7,-3,-6%,11%,-6%,13%
SMILES,IL1B secr inh,Giardia killer,HepG2 viability,HT1080 IDH1KD tx,TGFb SMAD3 inh,HT1080-NT tox
Cc1cc2nn(-c3ccc(F)cc3)nc2cc1NC(=O)c1cccc2c(Cl)cccc12,/,/,-5%,/,1%,/
CC(CN1CCN(C)CC1)OC(=O)c1ccc(Cl)cc1 (stereo not drawn),-84*,26,-29%,-22%,22%,-13%
COc1ccccc1NC(=O)c1ccc(NC(=O)c2ccco2)cc1,-75*,8,-2%,-2%,4%,-6%
Cc1cc(NC(=O)CSc2nc(-c3cccs3)nc3ccccc23)no1,26,-21,-9%,5.2µM*,-23%,5.8µM*
Cc1cc(C)n(-c2nc3ccccc3nc2Nc2ccc(N(C)C)cc2)n1,/,/,49%,/,81%,/
CCOc1cc(CNCCO)cc(Br)c1OCc1ccccc1Cl,?,25,-106%,23µM*,?,?
CCCCN1C(=N)N([C@@H](CCC)CN2CCC[C@H]2CN2C(N)=NC[C@@H]2Cc2ccccc2)C[C@H]1[C@H](C)CC,-5,8,-2%,-8%,14%,5%
CC1CCc2sc(C(=O)Nc3ccc(N4CCOCC4)cc3)cc2C1 (stereo not drawn),?,5,-29%,?,-7%,-16%
Cc1ccc(/C=N/NC(=O)c2cc(-c3cccnc3)nc3ccccc23)cc1,77,-10,3%,1.3µM*,?,1.5µM*
C=CCc1cc(Cl)ccc1OCCOCCNC(C)CC (stereo not drawn),-78*,-1,-46%,?,39%,16µM*
O=C(C=C=Nc1ccccc1)C(=O)N=C=Cc1ccccc1,-101*,7,-55%,3.7µM*,?,6.5µM*
COc1ccc(/C=C/C(O)=C2/C(=O)N(C)C3(C)CC2c2ccccc2O3)cc1 (stereo not drawn),-91*,-24,-19%,?,6%,?
COc1cc(OC)cc(C(=O)N/N=C/c2ccc(OC)c(COc3ccc(F)cc3)c2)c1,32,-1,-1%,5.2µM*,?,?
CC1(C)Cc2c(sc3ncnc(NNC(=S)NCc4ccccc4)c23)CO1,85,15,-15%,1.8µM*,?,?
CCOC(=O)c1[nH]c(C)c(C(=O)Nc2ccccc2C)c1C,-5,14,-1%,2.3µM*,-15%,5.8µM*
Cc1cccc(NC(=O)Cn2c(SCC(=O)NCc3ccccc3)nc3ccccc32)c1C,/,/,-10%,/,-19%,/
C=C(c1ccc(O)cc1)c1ccc(O)cc1,-59*,6,-22%,?,?,-30%
O=C(Cc1ccccc1)N(Cc1cccnc1)c1nc2c(F)cccc2s1,/,/,-35%,/,1.6µM*,/

# Assay outcomes from PubChem BioAssay.
